Each structure is given as a SMILES string. The panel holds about 79,000 compounds, 15% with a hit somewhere; the sample as a whole holds those more often. Unmarked numbers belong to inactive results. The source made the active and inactive calls. Cut-off read from the data, not from the text of the source: active = growth inhibition above about 70%; inactive = the rest.

The first experiment is described as follows: NCI Yeast Anticancer Drug Screen. Data for the wt2 strain (AID 169).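 Note: 0% = growth of vehicle-treated yeast cultures.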 The following applies: S. cerevisiae wt2 strain growth inhibition; at 33.0 µM; active compounds read high. The essentials: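 Compound exposure of yeast; growth compared with vehicle controls; inhibition reported.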
For `CC(=O)O/N=C/c1c2ccccc2cc2ccccc12`, the growth inhibition is 13%.

As to `CC[C@@]1(OC(=O)CN(C)C)C(=O)OCc2c1cc1n(c2=O)Cc2cc3ccccc3nc2-1`, the growth inhibition was 84% (active).

Take `CCCCCCC(CCl)c1sc(-c2csc(CCNC(=O)OC(C)(C)C)n2)nc1C(=O)OC` (stereo not given): the growth inhibition is -6%.

Regarding `CCOC(=O)C1=C(C)NC(C)=C(C(=O)OCC)C1c1cccc([N+](=O)[O-])c1`, the growth inhibition is 45%.

As for `Cc1ccc2c(/C=C/c3ccc(N(C)C)cc3)ccnc2c1C`, the growth inhibition was 63%.

For the molecule `O=C1C(Br)=CC(Br)(Br)C=C1Br`, the growth inhibition was 96% (active).

Staying with this experiment, now noted: S. cerevisiae wt2 strain growth inhibition; at 100.0 µM; active compounds read high.
With `COc1ccc2nc(N/N=C/c3sccc3C)cc(C)c2c1`, the growth inhibition was 96% (active).

`O=C(O)/C=C\C(=O)NNc1ccc(Br)cc1`: the growth inhibition is 99% (active).

Turning to `S=c1[nH]nc(Cc2ccccc2)c(=S)[nH]1`, the growth inhibition is 95% (active).

For `COc1ccc2nc3cccc([N+](=O)[O-])c3c(NCCCO)c2c1`, the growth inhibition was 98% (active).

As for `Cc1ccc(N(C=O)c2c([N+](=O)[O-])cc([N+](=O)[O-])c3c2=[N+]([O-])CN=3)cc1`, the growth inhibition was 98% (active).

Consider `COc1ccc(C(=O)OCCc2ccccc2)cc1`, for which the growth inhibition was -8%.

For `COc1ccc(C(=O)NCCN(C)C)c2nc3ccccc3cc12`, the growth inhibition was 90% (active).

In the case of `NCC(O)CSCc1ccc(Cl)cc1` (stereo not given), the growth inhibition was -8%.

`CN(C)/N=N/c1nc[nH]c1C(N)=O`: the growth inhibition is 98% (active).

As to `O=c1[nH]c(=O)n(CCCO)cc1F`, the growth inhibition was -18%.

For `COc1ccc(/C(=N/O)c2ccccc2C2=Nc3ccccc3C(NCc3ccccc3)O2)cc1C` (stereo not given), the growth inhibition is 96% (active).

As to `CCCC(=O)OC(OC(=O)CCC)c1ccc([N+](=O)[O-])o1`, the growth inhibition is 11%.

As to `O=C(/C(=C/c1ccccc1)CBr)c1ccccc1`, the growth inhibition was 99% (active).

For `O=C(Cc1ccccc1F)NC1=C(Cl)C(=O)c2ccccc2C1=O`, the growth inhibition is -4%.

`Cc1cccc(N2CCN(C(=O)/C(=C/c3ccccc3)NC(=O)c3ccccc3)CC2)c1`: the growth inhibition is 46%.

Regarding `c1cc(Nc2ccc3c(c2)OCO3)c2cc(C3CCCCC3)ccc2n1`, the growth inhibition was 81% (active).

Regarding `COc1cc(NCCCCCNC(C)C)c2ncccc2c1Cl`, the growth inhibition is 6%.

Consider `COc1ccc2cc(CN3CCC(C4CCN(Cc5ccc6cc(OC)ccc6c5)CC4)CC3)ccc2c1`, for which the growth inhibition was 98% (active).

Consider `CC(=O)O/N=C/c1c2ccccc2cc2ccccc12`, for which the growth inhibition was 32%.

`CC[C@@]1(OC(=O)CN(C)C)C(=O)OCc2c1cc1n(c2=O)Cc2cc3ccccc3nc2-1`: the growth inhibition is 93% (active).

Take `CCCCCCC(CCl)c1sc(-c2csc(CCNC(=O)OC(C)(C)C)n2)nc1C(=O)OC` (stereo not given): the growth inhibition is 97% (active).

For the molecule `CCOC(=O)C1=C(C)NC(C)=C(C(=O)OCC)C1c1cccc([N+](=O)[O-])c1`, the growth inhibition was 92% (active).

As to `Cc1ccc2c(/C=C/c3ccc(N(C)C)cc3)ccnc2c1C`, the growth inhibition was 86% (active).

With `O=C1C(Br)=CC(Br)(Br)C=C1Br`, the growth inhibition is 98% (active).
